By inhibition is commonly meant the relative decrease from the control value, in per cent.

Results on 38 compounds are retold here after PubChem BioAssay AID651650 (Sanford-Burnham Center for Chemical Genomics, 2012).

The assay deals with Neuropilin-1 (Homo sapiens) (UniProt O14786). As to the kind of experiment: NRP-1 b1b2 CendR peptide binding inhibitors, dose response, biochemical, FP and AlphaScreen panel (AID 651650). The settings on record: NRP-1 b1b2 / RPARPAR peptide binding, FP or AlphaScreen; run 1, at 100 µM (top of the series).
Chain of Neuropilin-1 (Homo sapiens) (O14786 whole entry, looked up): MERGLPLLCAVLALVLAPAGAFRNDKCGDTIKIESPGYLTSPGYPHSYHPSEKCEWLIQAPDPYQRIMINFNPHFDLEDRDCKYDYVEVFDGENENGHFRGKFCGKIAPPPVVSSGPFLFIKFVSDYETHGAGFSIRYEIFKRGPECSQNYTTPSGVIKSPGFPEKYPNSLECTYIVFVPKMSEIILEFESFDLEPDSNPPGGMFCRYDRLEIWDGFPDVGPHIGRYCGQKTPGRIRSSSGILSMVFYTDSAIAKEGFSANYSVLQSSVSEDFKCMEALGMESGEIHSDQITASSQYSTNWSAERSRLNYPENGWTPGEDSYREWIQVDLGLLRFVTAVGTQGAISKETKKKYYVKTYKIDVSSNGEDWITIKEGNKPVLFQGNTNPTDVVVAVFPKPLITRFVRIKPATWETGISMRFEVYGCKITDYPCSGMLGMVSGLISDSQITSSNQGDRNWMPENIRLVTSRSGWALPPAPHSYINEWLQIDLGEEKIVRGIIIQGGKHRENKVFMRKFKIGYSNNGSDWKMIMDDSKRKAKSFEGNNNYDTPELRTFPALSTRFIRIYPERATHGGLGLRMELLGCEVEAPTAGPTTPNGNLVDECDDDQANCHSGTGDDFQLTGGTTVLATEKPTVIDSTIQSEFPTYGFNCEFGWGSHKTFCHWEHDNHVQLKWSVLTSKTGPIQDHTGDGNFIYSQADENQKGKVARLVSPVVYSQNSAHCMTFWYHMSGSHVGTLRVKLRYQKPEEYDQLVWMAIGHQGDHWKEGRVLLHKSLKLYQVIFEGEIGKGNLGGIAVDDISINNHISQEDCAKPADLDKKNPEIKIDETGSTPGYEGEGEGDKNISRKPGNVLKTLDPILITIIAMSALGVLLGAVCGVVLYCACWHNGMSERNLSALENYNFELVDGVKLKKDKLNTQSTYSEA
As to `COC(=O)CCCC1=CC2=CC(=O)C(C)(OC(=O)c3cccs3)C(=O)C2=CN1CCCCO` (stereo not drawn), the inhibition turned out to be 38.6%.

With `Nc1cc(S(=O)(=O)O)cc([N+](=O)[O-])c1O`, the inhibition stood at 74.8%. With `CC(Oc1ccccc1)C(=O)NC1=NCCS1` (stereo not drawn), the inhibition is 51.9%. As to `c1ccc2c3n(nc2c1)CCCO3`, the inhibition worked out at 27.6%. For `O=C(Nc1cccc(C(F)(F)F)c1)C1Cc2c(-c3cccc(F)c3)ccnc2O1` (stereo not drawn) the value was 18.4%; for `Cc1ccsc1C(=O)N1CCCC(CO)(Cc2ccccc2F)C1` (stereo not drawn), 17.8%. For `O=C(CSc1nc2ccc(Cl)cc2[nH]1)NCCc1ccccc1` the value was 18.8%. For `CC(=O)/C(=N\Nc1ccc(Cl)cc1Cl)Sc1cccc2cccnc12` the value was 24.8%; for `CCc1cc(C(=O)OC)c(NC(=O)c2ccoc2C)s1`, 41.2%; for `Cc1nc(Nc2ccc(S(N)(=O)=O)cc2)oc1C`, 60.3%. In the case of `CC(C)(C)OC(=O)NCc1ccc(CNC(=O)c2nc[nH]c2C(=O)N2CCN(C(=O)OC(C)(C)C)CC2)cc1`, the inhibition was 16.3%. As for `C=C1CCN(C(C(=O)OC)C(C)C)S(=O)(=O)c2ccc(F)cc21` (stereo not drawn), the figure is 68%; as for `OCC[C@H]1C[C@H](O)[C@@H](O)[C@]2(CCCCO2)O1`, -5.29%; as for `CN(C)/N=C/c1ccc(Sc2ccc([N+](=O)[O-])cc2[N+](=O)[O-])o1`, 55.1%. For `O=C1CSC(c2cn(-c3ccccc3)nc2-c2cccs2)N1CC1CCCO1` (stereo not drawn) the value was 73.3%; for `CC(=O)NCCNc1nc(NC(C)C)nc2ccsc12`, -4.88%; for `Cc1ccccc1Oc1ccc2c(c1)[C@@H]1C[C@H](N(C)C(=O)Nc3cc(Cl)cc(Cl)c3)[C@H]([C@H](C)O)C(=O)N1CC2`, 97.5%. Take `CCOc1ccc(/C=C2/Sc3ccc(C(=O)NCC4CCCO4)cc3N(C)C2=O)cc1OC` (stereo not drawn): the inhibition worked out at 77.7%. For `O=C(O)CCCC(=O)N1CCc2cc(S(=O)(=O)N3CCc4ccccc43)ccc21` the value was -2.42%; for `CCOC(=O)C1=C(C)NC2=C(C(=O)CCC2)C1c1cn(Cc2ccc(Cl)cc2Cl)nc1-c1ccccc1` (stereo not drawn), 72.6%; for `CCc1ccc(NS(=O)(=O)c2c(C(=O)N3CCCCCC3)c(C)n(C)c2C)cc1`, 31.1%.

`CCOCCCNC(=O)C(c1ccc(C)cc1)N(Cc1cccs1)C(=O)c1ccccc1O` (stereo not drawn): the inhibition was 24.4%.

For the compound `Cc1[nH]n(-c2ccccc2)c(=S)c1C=Nc1cccc([N+](=O)[O-])c1`, the inhibition is 14.4%. As to `O=C(O)c1ccc(C(=O)Nc2cccc3ccccc23)c(C(=O)O)c1`, the inhibition came to 76.6%. With `Cc1csc(NC(C)c2nc3cc(C(F)(F)F)ccc3n2CCOCCO)n1` (stereo not drawn), the inhibition worked out at 20%. Regarding `COc1cc(C(=O)OCC(=O)Nc2c(F)c(F)c(F)c(F)c2F)cc(OC)c1OC`, the inhibition is 17.8%.

With `Cc1onc(-c2ccccc2)c1C(=O)N1CCCC1`, the inhibition was found to be 31.9%. For `O=C(CSC1CN(C(c2ccccc2)c2ccccc2)C1)N/N=C/c1ccccc1` the value was 53.3%.

With `O=S(=O)(c1ccccc1)c1nc(-c2ccc(F)cc2)oc1N1CCOCC1`, the inhibition came out at 24.8%. Take `c1cc(CNc2ccc3c(c2)OCO3)ccn1`: the inhibition was 27.1%. For `CSc1ncccc1C(=O)OCC(=O)NC1CCCCC1` the value was 56.7%; for `COc1cc(C(=O)NCc2ccccc2)cc(Br)c1OC`, -10%. As for `Cc1cc(NC(=O)COC(=O)c2ccc(C)c(C)c2)no1`, the figure is 5.88%; as for `O=S1(=O)CCOC[C@H](Cc2ccccc2)N1Cc1ccccc1F`, 46.5%. For `CC(=O)OC[C@@H]1CN(Cc2cccc(C(F)(F)F)c2)C[C@H](n2cnc3c(NCc4ccco4)ncnc32)O1` the value was 54.5%; for `CCn1c(=O)c(C(=O)NCCNCCO)c(O)c2ccccc21`, 26.5%; for `Cc1ccc(S(=O)(=O)NCC(=O)N(c2ccccc2)C(C(=O)NCc2ccccc2)c2ccco2)cc1` (stereo not drawn), -4.65%. On to `O=C(NCc1ccccc1)C(c1cccnc1)N(C(=O)c1ccccn1)c1ccccc1F` (stereo not drawn), for which the inhibition amounted to 43.9%.
